For test [1], the target named is Thyrotropin receptor (Homo sapiens) (UniProt P16473). Put plainly: qHTS Assay for Antagonists of the Thyroid Stimulating Hormone Receptor (AID 488980). Note: series mostly up to about 58 µM; 0% is about no effect. In short, it runs like this: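 Inhibition of cAMP raised by EC80 TSH (4 nM final) was read by HTRF, with lysate cAMP competing against cAMP-d2 for cryptate antibody after 30 min at room temperature. The cells were transfected HEK293 held in phosphodiesterase inhibitor RO 20-1724 at 70 uM.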
Sequence of Thyrotropin receptor (Homo sapiens) (P16473 whole entry, looked up): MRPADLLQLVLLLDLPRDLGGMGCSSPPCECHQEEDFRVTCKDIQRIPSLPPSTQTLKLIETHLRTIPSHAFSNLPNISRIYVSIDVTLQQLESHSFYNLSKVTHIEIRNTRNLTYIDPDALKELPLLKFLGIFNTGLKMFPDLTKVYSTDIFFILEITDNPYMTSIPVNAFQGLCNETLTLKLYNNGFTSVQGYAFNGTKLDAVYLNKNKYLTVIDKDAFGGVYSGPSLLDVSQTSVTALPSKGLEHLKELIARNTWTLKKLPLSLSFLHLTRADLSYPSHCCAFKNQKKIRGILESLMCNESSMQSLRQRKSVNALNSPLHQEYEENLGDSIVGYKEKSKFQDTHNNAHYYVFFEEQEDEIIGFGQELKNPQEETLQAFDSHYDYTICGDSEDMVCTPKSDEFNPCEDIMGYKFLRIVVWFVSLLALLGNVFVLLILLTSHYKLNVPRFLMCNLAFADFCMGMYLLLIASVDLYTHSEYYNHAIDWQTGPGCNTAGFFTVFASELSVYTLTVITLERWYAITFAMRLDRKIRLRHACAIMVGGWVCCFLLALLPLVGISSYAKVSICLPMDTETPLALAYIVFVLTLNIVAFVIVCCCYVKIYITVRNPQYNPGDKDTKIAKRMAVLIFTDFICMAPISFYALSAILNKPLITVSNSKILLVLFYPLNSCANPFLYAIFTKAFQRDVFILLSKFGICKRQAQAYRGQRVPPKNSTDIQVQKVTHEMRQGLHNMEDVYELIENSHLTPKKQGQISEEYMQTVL

In test [2] the target is D(1A) dopamine receptor (Homo sapiens) (UniProt P21728). Put plainly: HTS Assay for Allosteric Agonists of the Human D1 Dopamine Receptor: Primary Screen for Agonists (AID 488981). For activation: 0% is about no effect. Note: potency is the fitted concentration of half-maximal effect. In short, it runs like this:
(§1)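 Calcium flux in an inducible, force-coupled HEK293 Trex D1 line (overnight at 30 C): agonist mode is the 180 s kinetic read after compound; potentiator mode is the following 180 s read after dopamine at EC20.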

Test [3] has the same target. Put plainly: HTS Assay for Allosteric Agonists of the Human D1 Dopamine Receptor: Primary Screen for Antagonists (AID 488983).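 Note: calcium flux response to an EC80 dopamine challenge measured with no-wash dye; % is set by controls: 0 for no effect and ±100 for the full control effect; nearly all actives have a fitted effect of over 65% in size.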 In a few lines: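 Cells are induced with tetracycline and incubated overnight at 30 C, then loaded with calcium dye for 30 to 90 minutes at room temperature. Compound addition is followed by a 180 s read, then an EC80 dopamine addition and another 180 s read.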

The nature of test [4]: Validation screen for small molecules that induce genotoxicity in human embryonic kidney (HEK293T) cells expressing luciferase-tagged ELG1 (AID 493106). Note: 0% is about no effect. In a few lines:
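Luminescence from an ELG1-luciferase fusion serves as the read-out, rising when genetic stress elevates ELG1 protein. HEK293T reporter cells (2,000 per well) received 23 nL compound, incubated 16 hr at 37 °C, then ONE-Glo for 30 min at room temperature.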

The target of test [5] is ATPase family AAA domain-containing protein 5 (Homo sapiens) (UniProt Q96QE3). Put plainly: Validation screen for small molecules that inhibit ELG1-dependent DNA repair in human embryonic kidney (HEK293T) cells expressing luciferase-tagged ELG1 (AID 493107).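 Note: cells co-treated with the DNA-damaging agent 5-fluorouridine alongside compound; series mostly up to about 46 µM; % is set by controls: 0 for no effect and ±100 for the full control effect; inhibitors lower the ELG1-luciferase luminescence signal; nearly all actives have a fitted effect of over 70% in size.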 In a few lines: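 Luminescence from ONE-Glo, developed 30 min at room temperature, served as read-out of ELG1-luciferase levels. Beforehand, reporter HEK293T cells received 5-fluorouridine plus test compound for 16 hr at 37 °C.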

The target of test [6] is Thyrotropin-releasing hormone receptor (Homo sapiens) (UniProt P34981). Put plainly: qHTS for Small Molecule Agonists and Allosteric Enhancers of Human TRH Receptor: Validation Screen for Agonists (AID 493127;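 active = calcium activation more than 3 SD above the typical response in the agonist read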;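 note: intracellular calcium rise by fluo-8 fluorescence before TRH EC20 addition; 0% is about no effect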). The settings on record: TRH receptor agonist cell assay; at 2 µM; stronger effect = higher value. In short, it runs like this: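 Cells 2000/well, 10% FCS, 18 h 33.5C/5% CO2 → fluo-8 Ca dye, RT 30 min–1.5 h → FDSS baseline 10 × 1 s → compound added → 230 cycles (1 s/cycle) agonist mode. TRH controls.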
Sequence of Thyrotropin-releasing hormone receptor (Homo sapiens) (P34981 whole entry, looked up): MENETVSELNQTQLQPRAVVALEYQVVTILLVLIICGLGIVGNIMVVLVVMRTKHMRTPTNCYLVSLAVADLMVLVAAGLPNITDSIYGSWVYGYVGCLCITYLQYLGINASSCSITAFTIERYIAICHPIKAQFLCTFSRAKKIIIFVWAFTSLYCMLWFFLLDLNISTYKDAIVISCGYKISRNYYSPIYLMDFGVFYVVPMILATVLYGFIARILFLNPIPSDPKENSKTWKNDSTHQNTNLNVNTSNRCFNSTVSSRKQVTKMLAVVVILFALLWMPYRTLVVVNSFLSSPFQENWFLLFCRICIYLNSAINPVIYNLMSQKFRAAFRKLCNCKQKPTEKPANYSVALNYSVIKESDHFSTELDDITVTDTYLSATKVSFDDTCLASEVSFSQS

Test [7] is described as follows: Nrf2 qHTS screen for inhibitors: Validation (AID 493153; active = well fitted inhibition curve with a large enough effect in the main read-out, with a control signal flat, not every such curve was filed as active). As to conditions: Potency: luciferase luminescence; viability change: measured here: cytotoxicity max response. In a few lines:
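Luminescence from an ARE-firefly luciferase reporter in A549 cells gives Nrf2 inhibition; an earlier CellTiter-Fluor fluorescent read flags cytotoxicity. Cells in 5% FBS OPTI-MEM received compound dilution series for 18-24 h at 37°C.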

A short description of test [8]: qHTS for Inhibitors of Cell Surface uPA Generation: Validation Assay (AID 493164). Note: 0% is about no effect. In short, it runs like this: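 RAW 264.7 cells (4000/well) were plated overnight, then exposed for 18 h at 37 C, 5% CO2 to compounds in a 7-point 1:5 titration (2.45 nM–38.3 uM final). Intracellular ATP was read by ATP-Lite luminescence.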
For test [9], the target named is Galactokinase (Homo sapiens) (UniProt P51570). Put plainly: qHTS Validation Assay for Inhibitors of Human Galactokinase (GALK) (AID 493189). Note: 0% is about no effect. In short, it runs like this: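 Inhibition was measured as remaining ATP, detected by luciferase luminescence after a 1 h room-temperature reaction. Final conditions: 5 nM GALK, 100 uM galactose, 35 uM ATP, pH 8.0 HEPES buffer.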
Sequence of Galactokinase (Homo sapiens) (P51570 whole entry, looked up): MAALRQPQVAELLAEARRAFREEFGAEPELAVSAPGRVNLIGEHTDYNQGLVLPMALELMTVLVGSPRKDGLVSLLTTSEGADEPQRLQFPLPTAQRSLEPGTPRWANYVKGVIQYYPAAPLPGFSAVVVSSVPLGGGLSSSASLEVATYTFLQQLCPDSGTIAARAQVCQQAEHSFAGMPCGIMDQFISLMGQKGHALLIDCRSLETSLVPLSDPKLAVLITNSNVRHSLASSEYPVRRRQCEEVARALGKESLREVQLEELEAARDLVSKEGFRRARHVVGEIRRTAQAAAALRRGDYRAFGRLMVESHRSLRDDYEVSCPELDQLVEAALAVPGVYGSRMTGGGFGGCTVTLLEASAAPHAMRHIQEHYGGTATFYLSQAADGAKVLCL

A short description of test [10]: Validation screen for small molecules that induce DNA re-replication in SW480 colon adenocarcinoma cells (AID 504364). Note: 0% is about no effect. In a few lines:
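250 cells/well; compound pinned in; 48 hr, 37 C, 5% CO2; Hoechst added, 40 min; nuclear fluorescence imaged, 405 ex / 500-530 em; re-replication scored as increase in high-intensity nuclei.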

For test [11], the target named is Peptidyl-prolyl cis-trans isomerase NIMA-interacting 1 (Homo sapiens) (UniProt Q13526). Put plainly: qHTS Validation Assay to Find Inhibitors of Pin1 (AID 504536; active = well fitted inhibition curve with a large enough effect in the polarisation, with a control signal flat, not every such curve was filed as active; the % refers to the polarisation;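 note: 0% = full Pin1 enzyme wells and -100% = no-enzyme wells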). In a few lines: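 Fluorescence polarization competition: compounds (titration) displace HiFluor-488-labeled Pin1-1b peptide from Pin1 (0.3 uM final) in pH 7.5 HEPES buffer with DTT, 10 min at room temperature; %Activity normalized to no-enzyme wells, curves fitted.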
Sequence of Peptidyl-prolyl cis-trans isomerase NIMA-interacting 1 (Homo sapiens) (Q13526 whole entry, looked up): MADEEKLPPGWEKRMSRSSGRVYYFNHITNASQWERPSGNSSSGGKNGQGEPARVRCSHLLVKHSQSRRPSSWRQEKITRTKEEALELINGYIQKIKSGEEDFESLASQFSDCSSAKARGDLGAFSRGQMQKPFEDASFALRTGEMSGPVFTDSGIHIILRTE

For test [12], the target named is Phosphoglycerate kinase, glycosomal (Trypanosoma brucei brucei) (UniProt P07378). Put plainly: qHTS Validation Assay to Find Inhibitors of Phosphoglycerate Kinase (AID 504547).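 Note: control wells lack PGK and mark full inhibition.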 In short, it runs like this:
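Inhibition of the enzyme is judged by a Kinase-Glo Plus luminescent signal following a one-hour incubation at room temperature. Because 1,3-BPG is unstable, it is made in situ by GAPDH at 100nM final; no-PGK wells define the baseline.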

The target in test [13] is Ubiquitin carboxyl-terminal hydrolase 1 (Homo sapiens) (UniProt O94782). Put plainly: Inhibitors of USP1/UAF1: Pilot qHTS (AID 504865).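 Note: rhodamine fluorescence freed from ubiquitin-rhodamine substrate followed over time; top concentration of the series differs between compounds; % is set by controls: 0 for no effect and ±100 for the full control effect; nearly all actives have a fitted effect of over 35% in size.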 In a few lines:
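Deubiquitinase activity followed as kinetic rhodamine fluorescence release from 150 nM Ub-Rho. 1 nM USP1/UAF1 with compound, after 15 min room-temperature preincubation, in HEPES pH 7.8 buffer containing TCEP, EDTA, BSA and Tween-20.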

Test [14] in a line: qHTS for Inhibitors of ATXN expression: Validation of Cytotoxic Assay (AID 588349). Note: % is set by controls: 0 for no effect and ±100 for the full control effect. In short, it runs like this:
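Read-out: ATP-based luminescence (CellTiter Glo) reflecting viability of HEK293 cells after 72 hr incubation at 37 degrees C with a concentration series of each compound.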

Test [15] in a line: qHTS for Inhibitors of ATXN expression: Validation (AID 588378). Note: series mostly up to about 57 µM; % is set by controls: 0 for no effect and ±100 for the full control effect; nearly all actives have a fitted effect of over 75% in size. In short, it runs like this: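 Luciferase luminescence (Bright-Glo) from an ATXN2-FFLuc HEK293 line after 24 h compound exposure at 37 °C, preceded by a CellTiter-Fluor fluorescence viability read. Serial dilutions of a reference ATXN2 inhibitor and a luciferase inhibitor served as controls.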
Test [16] concerns the target D(1A) dopamine receptor (Homo sapiens) (UniProt P21728). Put plainly: HTS Assay for Allosteric Agonists of the Human D1 Dopamine Receptor: Primary Screen for Potentiators (AID 488982). Note: 0% is about no effect. In a few lines:
as §1

In test [17] the target is phosphoglycerate mutase (Leishmania major) (UniProt Q4Q090). Put plainly: qHTS Validation Assay to Find Inhibitors of Phosphoglycerate Mutase (AID 504548). Note: series mostly up to about 58 µM; % is set by controls: 0 for no effect and ±100 for the full control effect. As to conditions: Potency: inhibition qHTS. In short, it runs like this: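 Luminescent end-point read-out via Kinase-GloPlus after a 10-minute development. Reaction: 1.25nM Leishmania major PGAM with substrate and compound, 45 minutes at room temperature in TEA buffer (pH 7.6) with MgCl2 and Tween-20.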
Sequence of phosphoglycerate mutase (Leishmania major) (Q4Q090 1-553): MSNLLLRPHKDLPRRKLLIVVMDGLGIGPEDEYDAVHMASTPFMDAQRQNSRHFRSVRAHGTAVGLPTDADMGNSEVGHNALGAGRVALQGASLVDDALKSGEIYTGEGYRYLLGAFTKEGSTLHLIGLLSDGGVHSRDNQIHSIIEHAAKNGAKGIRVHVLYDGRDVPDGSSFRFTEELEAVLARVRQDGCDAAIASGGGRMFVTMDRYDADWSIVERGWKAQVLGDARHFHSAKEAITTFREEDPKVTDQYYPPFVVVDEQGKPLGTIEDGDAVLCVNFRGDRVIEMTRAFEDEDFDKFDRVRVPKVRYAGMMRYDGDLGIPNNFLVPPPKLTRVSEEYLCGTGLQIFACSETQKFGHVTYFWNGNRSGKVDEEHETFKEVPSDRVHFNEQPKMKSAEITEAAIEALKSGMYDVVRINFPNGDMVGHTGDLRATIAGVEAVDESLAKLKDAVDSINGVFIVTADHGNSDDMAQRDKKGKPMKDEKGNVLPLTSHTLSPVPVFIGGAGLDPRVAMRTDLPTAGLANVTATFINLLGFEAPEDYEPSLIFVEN

Results filed as inconclusive are left out. The source made the active and inactive calls. Unless noted, calls come from the whole dose curve; as a rule, active = well fitted curve in the direction sought with a large enough effect; inconclusive = small, poorly fitted or top-dose-only effect, or another doubt; inactive = no such curve, though single readings can be large; an effect the other way counts as inactive or inconclusive.

Sequence of D(1A) dopamine receptor (Homo sapiens) (P21728 whole entry, looked up): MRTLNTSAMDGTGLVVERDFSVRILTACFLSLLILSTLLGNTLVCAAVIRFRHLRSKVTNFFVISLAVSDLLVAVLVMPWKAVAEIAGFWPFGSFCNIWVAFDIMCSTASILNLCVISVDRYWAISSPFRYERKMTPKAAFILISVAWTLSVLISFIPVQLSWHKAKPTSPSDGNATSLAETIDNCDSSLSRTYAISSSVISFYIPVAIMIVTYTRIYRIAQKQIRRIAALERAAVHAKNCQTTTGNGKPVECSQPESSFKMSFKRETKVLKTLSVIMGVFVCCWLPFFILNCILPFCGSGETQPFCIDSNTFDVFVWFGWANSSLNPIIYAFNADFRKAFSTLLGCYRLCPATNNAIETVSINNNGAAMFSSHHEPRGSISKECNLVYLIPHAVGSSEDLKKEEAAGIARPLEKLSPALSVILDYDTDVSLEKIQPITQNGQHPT
Sequence of Phosphoglycerate kinase, glycosomal (Trypanosoma brucei brucei) (P07378 whole entry, looked up): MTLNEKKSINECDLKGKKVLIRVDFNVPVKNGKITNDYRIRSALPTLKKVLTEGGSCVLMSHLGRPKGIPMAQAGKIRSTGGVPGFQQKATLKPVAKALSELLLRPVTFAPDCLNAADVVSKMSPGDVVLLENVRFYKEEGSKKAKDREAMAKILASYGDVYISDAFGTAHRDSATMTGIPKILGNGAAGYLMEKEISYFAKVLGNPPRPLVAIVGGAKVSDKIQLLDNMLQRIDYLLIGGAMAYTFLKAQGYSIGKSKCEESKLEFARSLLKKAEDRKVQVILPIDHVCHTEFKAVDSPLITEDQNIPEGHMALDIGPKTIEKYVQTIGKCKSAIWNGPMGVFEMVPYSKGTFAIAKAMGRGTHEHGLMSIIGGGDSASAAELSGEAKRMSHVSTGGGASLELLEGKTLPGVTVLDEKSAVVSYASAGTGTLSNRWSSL
Sequence of Ubiquitin carboxyl-terminal hydrolase 1 (Homo sapiens) (O94782 whole entry, looked up): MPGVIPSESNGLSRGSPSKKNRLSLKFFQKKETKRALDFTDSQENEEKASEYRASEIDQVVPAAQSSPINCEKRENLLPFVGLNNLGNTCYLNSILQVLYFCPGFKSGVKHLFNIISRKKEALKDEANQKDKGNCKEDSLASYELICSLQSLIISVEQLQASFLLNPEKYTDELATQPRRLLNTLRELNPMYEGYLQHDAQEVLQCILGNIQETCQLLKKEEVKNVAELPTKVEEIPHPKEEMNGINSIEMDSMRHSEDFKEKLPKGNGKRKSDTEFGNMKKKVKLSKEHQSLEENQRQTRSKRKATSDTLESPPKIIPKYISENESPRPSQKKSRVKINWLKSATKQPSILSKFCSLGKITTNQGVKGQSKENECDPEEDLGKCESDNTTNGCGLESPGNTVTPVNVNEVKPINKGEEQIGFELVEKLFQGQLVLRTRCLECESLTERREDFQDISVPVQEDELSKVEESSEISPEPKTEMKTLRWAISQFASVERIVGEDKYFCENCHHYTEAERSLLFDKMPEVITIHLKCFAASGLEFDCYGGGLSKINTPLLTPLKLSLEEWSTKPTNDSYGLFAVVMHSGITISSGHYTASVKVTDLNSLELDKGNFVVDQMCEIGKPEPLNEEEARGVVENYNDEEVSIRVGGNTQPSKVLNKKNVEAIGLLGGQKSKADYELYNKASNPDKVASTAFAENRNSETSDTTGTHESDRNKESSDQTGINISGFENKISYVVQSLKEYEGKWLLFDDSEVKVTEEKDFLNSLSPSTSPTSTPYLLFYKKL

For the compound `[Li+]`, the call in test [1] and in test [8] was inactive. For the same compound, the Potency entry in test [2], in [3], in test [4], in [5], in test [7] and in test [9] was “inactive” throughout. In addition, the Potency entry in test [10], in test [11], in test [12], in test [13], in test [14] and in test [15] was “inactive” in each case. In addition, the activation in test [6] is 1.31% (inactive). Also, the viability change in [7] is 6.42%.
Regarding `C=C1C[C@@]23CC[C@H]4[C@@](C)(CCC[C@@]4(C)C(=O)OC4OC(CO)C(O)C(O)C4O)[C@@H]2CC[C@]1(OC1OC(CO)C(O)C(O)C1OC1OC(CO)C(O)C(O)C1O)C3` (stereo partly drawn), the Potency result in test [2], in test [16], in test [3], in test [4], in test [5] and in [7] was “inactive” throughout. The Potency entry in test [11], in [12], in test [17], in test [13], in test [14] and in [15] was “inactive” throughout. Further, the viability change in [7] is -3.06%. The call in test [8] was inactive.
Regarding `N[C@H](C(=O)O)[C@H](O)C(=O)O`, the outcome in test [1] and in test [8] was inactive. Moreover, the Potency result in [2], in [16], in test [3], in [7], in test [9] and in [10] was “inactive” in each case. The Potency entry in [12], in [17], in test [13] and in [15] was “inactive” throughout. Further, in test [6], the activation was 0.0625% (inactive). Moreover, the viability change in test [7] was found to be 7.86%.
Consider `CC(N)=O`, for which the call in test [1] and in test [8] was inactive. Also, the Potency result in [16], in test [3], in test [4], in [5], in test [7] and in test [9] was “inactive” throughout. Further, the Potency result in [10], in test [12], in test [17], in [13], in [14] and in [15] was “inactive” in each case. Further, the activation in test [6] is 0.25% (inactive). For the same compound, in [7], the viability change was found to be 1.69%.
For the compound `CCN(c1nc(N)c(C(=O)N=C(N)N)nc1Cl)C(C)C`, the call in [1] and in test [8] was inactive. For the same compound, the Potency result in [2], in [16], in test [4], in test [7], in test [9] and in test [10] was “inactive” each time. Also, the Potency entry in [11], in [12], in [17], in test [13], in test [14] and in test [15] was “inactive” each time. Besides, in test [6], the activation is 2.31% (inactive). The viability change in [7] was -6.66%.
On to `O=c1ccn([C@@H]2O[C@H](COP(=O)(O)OP(=O)(O)O)[C@@H](O)[C@H]2O)c(=O)[nH]1`, for which the result in test [1] and in test [8] was inactive. In addition, the Potency entry in [2], in test [3], in [7], in [9], in [10] and in test [11] was “inactive” in each case. The Potency result in [12], in [17], in test [13] and in test [15] was “inactive” in each case. The activation in [6] is 0.188% (inactive). Besides, the viability change in test [7] was 3.88%.
`CC(C)(CO)Cc1cc(C(C)(C)C)c(O)c(C(C)(C)C)c1`: the compound was classed as inactive in [1] and in [8]. Moreover, the Potency in test [2] was 15.8 µM (active). Further, the Potency entry in test [3], in [4], in test [5], in test [7], in test [9] and in [10] was “inactive” each time. The Potency result in test [11] and in test [17] was “inactive” each time. In addition, the activation in test [6] was -13.9% (inactive). Moreover, the viability change in [7] is 10.3%.

The values are drawn from PubChem BioAssay (NCATS).
